Whole data set: some 68,000 sequences, median “fluorescence intensity (a.u.)” near 9,100, cut for the highest 2% near 16,000. This is one part of a sample in which the highest values are shown more often than they occur.
Molecular target: OsWRKY34 (Oryza sativa, UniProt Q0JBA9 1-250)
Assay: protein-binding microarray (RPBM); PBS, 2% BSA, 51.3 ng/ul salmon testes DNA, 50 uM zinc acetate, 200 nM TF, 25 C, 1 h; high values mean tight binding
Conditions: protein: recombinant; tags: N-terminal polyhistidine and DsRed monomer fusion (pET32a); label: CyDye5-dUTP incorporated in the synthesized complementary strand; 3' TTTTT single-stranded linker to array surface; dsDNA, one strand shown
Procedure, shortened: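 The binding signal is fluorescence intensity per array feature (arbitrary units). Readings came from an Axon 4000B scanner after a washed, 2% BSA-blocked, double-stranded custom Agilent array had been incubated for 1 h at 25 °C with 200 nM protein and 50 µM zinc acetate. The protein was a Ni–NTA-purified transcription factor fused N-terminally to polyhistidine and DsRed, expressed in E. coli BL21-CodonPlus.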

OsWRKY34, sequence (Q0JBA9 entry or part of it): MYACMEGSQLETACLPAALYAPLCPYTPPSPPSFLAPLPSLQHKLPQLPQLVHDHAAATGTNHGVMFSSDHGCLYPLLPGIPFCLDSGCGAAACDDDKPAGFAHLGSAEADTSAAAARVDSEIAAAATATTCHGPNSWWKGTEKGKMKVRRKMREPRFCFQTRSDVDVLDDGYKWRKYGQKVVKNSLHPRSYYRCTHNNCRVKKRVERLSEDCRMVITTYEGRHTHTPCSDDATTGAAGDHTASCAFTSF

**Q.** With “ACTCCATCAATTTTTCATTATGTCTGTGTTTGTCCTGACTCGGAGTCACCTAGTGCAG” as the sequence, how does the binding signal read?
**A.** Its binding signal is 14900 fluorescence intensity (a.u.).

**Q.** With “TCGCGACCTCTCATCTATCGATCTTTGCATACATATATATCGGAGTCACCTAGTGCAG” as the sequence, how does the binding signal read?
**A.** The binding signal was 17800 fluorescence intensity (a.u.).

**Q.** How did the binding signal turn out when “AGTCAGTGACATCTATCTTTTCATCGATGTGTCTATTGCCCGGAGTCACCTAGTGCAG” was run?
**A.** Its binding signal is 8640 fluorescence intensity (a.u.).

**Q.** Which binding signal does the source give for “GGTTGAAGTTTTTGGCAGGGGTTAGTTTCGAAATAAGTTTCGGAGTCACCTAGTGCAG” here?
**A.** Its binding signal is 17900 fluorescence intensity (a.u.).

**Q.** How did the binding signal turn out when “TTGAAGTTTTTGGCAGGGGTTAGTTTCGAAATAAGTTTTCCGGAGTCACCTAGTGCAG” was run?
**A.** The binding signal was 8480 fluorescence intensity (a.u.).

**Q.** For “TTACTACTGCATTATCAAGTGTATCTTGCCATGTACTTCCCGGAGTCACCTAGTGCAG”, which binding signal is on record?
**A.** The binding signal was 12100 fluorescence intensity (a.u.).

**Q.** With “TGTTTTCTTCTCATTCTTCTTTTTTCCCTTTCTTTTGCTCCGGAGTCACCTAGTGCAG” as the sequence, how does the binding signal read?
**A.** Its binding signal is 8390 fluorescence intensity (a.u.).

**Q.** With “CCGGTGATGTTTTTATTTTTCTTCCGGTTCTTTTTCTCAACGGAGTCACCTAGTGCAG” as the sequence, how does the binding signal read?
**A.** The binding signal was 12300 fluorescence intensity (a.u.).

**Q.** With “TCGTCGTGTTCGTGTTTTTTTTCTTCCAATCTGCGCGCGTCGGAGTCACCTAGTGCAG” as the sequence, how does the binding signal read?
**A.** Its binding signal is 8990 fluorescence intensity (a.u.).

**Q.** “TTCAAAATGTTTGACACCATTGACTTTTTAGCATATGTTTCGGAGTCACCTAGTGCAG” was tested. Which binding signal did it give?
**A.** The binding signal was 10000 fluorescence intensity (a.u.).

**Q.** “AATCTATCCCAGCCTAAATCTCACTGTTTCATGCACAACTCGGAGTCACCTAGTGCAG” was tested. Which binding signal did it give?
**A.** The binding signal was 8350 fluorescence intensity (a.u.).

**Q.** “GCCGCTCACAGCCGTCTTCGCTTGCCCGCCGCCATCGCCACGGAGTCACCTAGTGCAG” was tested. Which binding signal did it give?
**A.** Its binding signal is 17500 fluorescence intensity (a.u.).

**Q.** Which binding signal does the source give for “ATTTGTTTCTAAATATTTGACACCGTTGACTTTTTAGCACCGGAGTCACCTAGTGCAG” here?
**A.** The binding signal was 24100 fluorescence intensity (a.u.).

**Q.** How did the binding signal turn out when “GTTACCGAAGTTTTACTTTATACCATATGTACTCTATCTACGGAGTCACCTAGTGCAG” was run?
**A.** The binding signal was 8060 fluorescence intensity (a.u.).

**Q.** “GGGTTGATTTTGCTTCCTGCATCCCAGCGACATCGCCCAACGGAGTCACCTAGTGCAG” was tested. Which binding signal did it give?
**A.** Its binding signal is 11500 fluorescence intensity (a.u.).

**Q.** How did the binding signal turn out when “CTCAGTATTGGGTTGGGTGGTGGTGGCGGCGGTGGCAGTGCGGAGTCACCTAGTGCAG” was run?
**A.** The binding signal was 13700 fluorescence intensity (a.u.).

**Q.** With “CACATATCGTTTAAATTTTCGACTTGACCGTTTTTCAATTCGGAGTCACCTAGTGCAG” as the sequence, how does the binding signal read?
**A.** Its binding signal is 9550 fluorescence intensity (a.u.).

**Q.** How did the binding signal turn out when “ATAGATGACGCCGTTAACTTTTTCTCACATGTTTAACCATCGGAGTCACCTAGTGCAG” was run?
**A.** The binding signal was 10200 fluorescence intensity (a.u.).

**Q.** How did the binding signal turn out when “CTATGATTGGTCAAGTGCTGTTGCTATTTCTCTGCTGATACGGAGTCACCTAGTGCAG” was run?
**A.** The binding signal was 10200 fluorescence intensity (a.u.).

**Q.** “CACACACACAAATCCACAAGTAGACATCCTTCCATGTCTTCGGAGTCACCTAGTGCAG” was tested. Which binding signal did it give?
**A.** Its binding signal is 8380 fluorescence intensity (a.u.).

**Q.** With “AAACGGTGCGTTTTTTGCAAAAAAATTCTATAGGAAAGTTCGGAGTCACCTAGTGCAG” as the sequence, how does the binding signal read?
**A.** Its binding signal is 63900 fluorescence intensity (a.u.).

**Q.** With “CTAGGAGGAGGATTAGTTCTTGCGCATCGCTTCTGAGCTCCGGAGTCACCTAGTGCAG” as the sequence, how does the binding signal read?
**A.** Its binding signal is 8200 fluorescence intensity (a.u.).

**Q.** With “ATTTTTTCACGTTCGGACCTATGGTTTTTTTGCCACTTTGCGGAGTCACCTAGTGCAG” as the sequence, how does the binding signal read?
**A.** The binding signal was 8520 fluorescence intensity (a.u.).

**Q.** Which binding signal does the source give for “TTTTCTTTTTTCCCGCACTTTCTTTTCTTCCCGGAGATGTCGGAGTCACCTAGTGCAG” here?
**A.** Its binding signal is 8400 fluorescence intensity (a.u.).

**Q.** With “CCGTTTTTTAATAGATAACGCTGTTGACTTTTTCTTATATCGGAGTCACCTAGTGCAG” as the sequence, how does the binding signal read?
**A.** Its binding signal is 11200 fluorescence intensity (a.u.).

**Q.** For “GAGGAGAGCAGAACAGAACAAGAGGAGGAGAACAAAAAAACGGAGTCACCTAGTGCAG”, which binding signal is on record?
**A.** Its binding signal is 8230 fluorescence intensity (a.u.).

**Q.** With “ATATACTACCTCCATATTTTAATGTATGACGCCGTTGACTCGGAGTCACCTAGTGCAG” as the sequence, how does the binding signal read?
**A.** The binding signal was 8860 fluorescence intensity (a.u.).

**Q.** How did the binding signal turn out when “TCTCTCTGTGTGTGTTTGTGTCATATATGAGTTTGTGGGTCGGAGTCACCTAGTGCAG” was run?
**A.** Its binding signal is 9570 fluorescence intensity (a.u.).

**Q.** With “GCTACACCGCACCCACCACAGCCAGACTTGAACTTGTTGACGGAGTCACCTAGTGCAG” as the sequence, how does the binding signal read?
**A.** The binding signal was 8950 fluorescence intensity (a.u.).

**Q.** How did the binding signal turn out when “CTTCGTTTTTTAATAGATGACGCCGTTGACTTTTTCTCACCGGAGTCACCTAGTGCAG” was run?
**A.** The binding signal was 22000 fluorescence intensity (a.u.).

**Q.** How did the binding signal turn out when “GCGCTGTCAGTGTGTGGGTGGTAGTATATTTTTTTCTTTTCGGAGTCACCTAGTGCAG” was run?
**A.** The binding signal was 12500 fluorescence intensity (a.u.).

**Q.** “GGGCCCCAGTCAGGGTGCGGGGCCACGGAGGGGTCGGGGACGGAGTCACCTAGTGCAG” was tested. Which binding signal did it give?
**A.** Its binding signal is 9260 fluorescence intensity (a.u.).

**Q.** For “AAACAAACACAGAGCTTCTCTCCTCTGTTCTCCTTCTCTGCGGAGTCACCTAGTGCAG”, which binding signal is on record?
**A.** The binding signal was 8090 fluorescence intensity (a.u.).

**Q.** With “CTCACTTGCATCTTTCCAATATCTTAGTCATTCATTAATACGGAGTCACCTAGTGCAG” as the sequence, how does the binding signal read?
**A.** The binding signal was 8520 fluorescence intensity (a.u.).

**Q.** For “GGATCGCGTGGTTTGTGTCGTGTCTTTGCATACGGCGACACGGAGTCACCTAGTGCAG”, which binding signal is on record?
**A.** Its binding signal is 8300 fluorescence intensity (a.u.).

**Q.** For “CGCCTGCCTGCCGCCACCGCCACTCCACTTTGCTTCACCGCGGAGTCACCTAGTGCAG”, which binding signal is on record?
**A.** Its binding signal is 9570 fluorescence intensity (a.u.).

**Q.** With “TACCCACACACACACAAGAACACGCGCCACATTTGTCATTCGGAGTCACCTAGTGCAG” as the sequence, how does the binding signal read?
**A.** The binding signal was 10900 fluorescence intensity (a.u.).

**Q.** “ATGTATGCACGATGTGAGTGTCCGTGTTTGTAATGTGTTTCGGAGTCACCTAGTGCAG” was tested. Which binding signal did it give?
**A.** The binding signal was 11300 fluorescence intensity (a.u.).

**Q.** For “TACGCGTTATTTGTTTTTCGCAGCGTTTCCTTTTTTTTTTCGGAGTCACCTAGTGCAG”, which binding signal is on record?
**A.** The binding signal was 9540 fluorescence intensity (a.u.).

**Q.** Which binding signal does the source give for “GATCATCTGTTCCACCCGCCACCCGCCACCCGCCACAATCCGGAGTCACCTAGTGCAG” here?
**A.** Its binding signal is 13200 fluorescence intensity (a.u.).

**Q.** How did the binding signal turn out when “TTGTAGTACTAGGTCGTATCTAATACTAGTTGATTTTTTACGGAGTCACCTAGTGCAG” was run?
**A.** Its binding signal is 8190 fluorescence intensity (a.u.).

**Q.** With “CACCACCTTTGTTTGCTGCTCTCCATTTTTTTTCTTCGTTCGGAGTCACCTAGTGCAG” as the sequence, how does the binding signal read?
**A.** Its binding signal is 10200 fluorescence intensity (a.u.).

Source: paper PMC7819943, “Rice protein-binding microarrays: a tool to detect cis-acting elements near promoter regions in rice”
